Source: PubChem BioAssay AID504466 (National Center for Advancing Translational Sciences (NCATS), 2011)
The whole screen tested about 330,000 compounds, of which about 4,200 (1.3%) were called active. Where a call stands in place of a potency, no number is given. Another 6% or so got no clear call; they are omitted. The call rests on the fitted dose curve; in most records, active means well fitted activation curve with a large enough effect; inconclusive means small, poorly fitted or top-dose-only effect; inactive means no such curve, though single readings can be large or run the other way. This excerpt belongs to a sample that is enriched for actives.

Assay: qHTS screen for small molecules that induce genotoxicity in human embryonic kidney (HEK293T) cells expressing luciferase-tagged ELG1; further: nearly all actives have a fitted effect of over 60% in size
Settings: HEK293T ELG1-luciferase reporter, luminescence, 16 h; series mostly up to 46 µM
Outline: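 HEK293T cells expressing luciferase-tagged ELG1 were exposed to compound or DMSO vehicle for 16 hr at 37 °C and 5% CO2. Luciferase activity was then measured with ONE-Glo after 30 min at room temperature.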
Potency means the concentration at half of the fitted maximal effect.

| Structure (SMILES) | Potency |
| --- | --- |
| COc1ccc(/C=N/OCC(=O)N(Cc2ccccc2)c2ccccc2C(=O)O)cc1 | inactive |
| COc1cc(OC)cc(-c2c(C#Cc3ccsc3)c3cc(-c4ccc(OC)cc4F)ccc3n2C)c1 | inactive |
| CCCN=C1N(C)C[C@@H]2[C@@H]3C(=O)N(Cc4ccccc4)C(=O)[C@@H]3[C@](C)(C(=O)OC)N12 | inactive |
| COc1ccccc1N=Cc1c(O)c2ccccc2oc1=O | inactive |
| C#CCOCCOCCOCCNc1nc(N2CCN(C(=O)[C@H](CCC(=O)O)n3cc(CN)nn3)CC2)nc(N2CCN(C(=O)[C@H](CCC(=O)O)n3cc(CN)nn3)CC2)n1 | inactive |
| O=C(Nc1nc(-c2cccnc2)cs1)c1ccccc1F | 18.3 µM (active) |
| O=C(COC(=O)/C=C/c1cccc(Cl)c1)NCc1cccs1 | inactive |
| Cc1noc(C)c1S(=O)(=O)N(C)C[C@H]1Oc2c(NC(=O)Nc3ccc4c(c3)OCO4)cccc2C(=O)N([C@H](C)CO)C[C@@H]1C | inactive |
| Cc1ccc(-n2nc3cc(C)c(NC(=O)c4cccnc4)cc3n2)cc1 | inactive |
| O=C(COC(=O)c1ccc(F)cc1)NCC1COc2ccccc2O1 (configuration not stated) | inactive |
| COc1cccc(CC(=O)OCC(=O)NCc2ccc3c(c2)OCO3)c1 | inactive |
| COc1cc(NC(=O)c2[nH]cnc2C(N)=O)cc(C(=O)Nc2cccc(C(F)(F)F)c2)c1 | inactive |
| CC(=O)c1cccc(OCC(=O)OCC(=O)Nc2cc(S(=O)(=O)N3CCCCC3)ccc2C)c1 | inactive |
| CN(C)c1ccc(-c2nnc(-c3cccnc3)o2)cc1 | 10.3 µM (active) |
| O=C(Nc1ccccc1C(F)(F)F)c1cc(-c2ccc(O)cc2)on1 | inactive |
| CN(c1ccccc1)S(=O)(=O)c1cc(C(=O)N2CCN(c3ncccn3)CC2)ccc1Cl | inactive |
| CCN1C(=O)c2cccc3c(N)ccc1c23 | 20.6 µM (active) |
| COc1cc(/C=N/O)ccc1OCc1ccc([N+](=O)[O-])cc1 | 9.2 µM (active) |
| O=C1CSc2ccc(C(=O)NCc3ccccn3)cc2N1 | inactive |
| c1ccc(Nc2nc(-c3ccncc3)cs2)nc1 | 1.46 µM (active) |
| Nc1ccc(C(=O)NCc2ccccc2)cc1 | inactive |
| Cc1ccccc1N1CCN(CCCOc2ccc3c(C)cc(=O)oc3c2)CC1 | inactive |
| Cc1cccc(C(=O)OCC(=O)NC(C)C2CC3CCC2C3)c1O (configuration not stated) | inactive |
| COc1ccc(NC(=O)CNc2cc(S(=O)(=O)N3CCOCC3)ccc2N2CCOCC2)c(OC)c1 | inactive |
| Cc1cc(/C=C2/NC(=O)NC2=O)c(C)n1-c1cccnc1 | inactive |
| Cc1nn(C(=O)c2ccoc2C)c(N)c1-c1ccccc1 | 13 µM (active) |

| Structure (SMILES) | Potency |
| --- | --- |
| NS(=O)(=O)c1ccc(CNC(=S)NC(=O)c2ccco2)cc1 | inactive |
| O=C(CC1SC(N2CCOCC2)=NC1=O)Nc1ccccc1F (configuration not stated) | inactive |
| CN(Cc1ccc(F)cc1)C(=O)CN1C(=O)c2ccccc2S1(=O)=O | inactive |
| Cn1cccc1C(=O)OCC(=O)c1ccc(Br)s1 | inactive |
| COc1ccc(-n2ncc3c(N4CCCc5ccccc54)ncnc32)cc1 | 1.16 µM (active) |
| COc1cc(C2CC(=O)Oc3cc(OC)c(OC)c(OC)c32)cc(OC)c1OC (configuration not stated) | inactive |
| CCSc1nnc(NC(=O)c2ccc(C)cc2)s1 | 1.64 µM (active) |
| CC1CC(=NNC(=O)C2COc3ccccc3O2)CC(C)(C)C1 (configuration not stated) | inactive |
| O=C(Nc1ccncc1)c1cc2ccccc2o1 | inactive |
| Cc1ccc(C)c(NC(=O)CN(C)C(=O)COc2ccc3ccccc3c2)c1 | inactive |
| CCC(C(=O)OC)n1cnc2c(oc3ccccc32)c1=O (configuration not stated) | inactive |
| O=C(COC(=O)c1cccc(Cl)c1)NC(=O)NCc1ccccc1 | inactive |
| Cc1nc2ccc(NC(=O)c3cccc(S(=O)(=O)N4CCOCC4)c3)cc2s1 | inactive |
| CC[C@@H]1CCCCc2ccccc2[C@@H](C(=O)C[C@H](O)CC(C)=O)OC1=O | inactive |
| Cc1ccc(OCCCC(=O)N2CCOCC2)c(C)c1 | 20.6 µM (active) |
| CN(C)c1nc(=Nc2cccc(Cl)c2)ss1 | inactive |
| O=C(COc1ccccc1F)NNC(=O)c1cc(Br)ccc1Cl | inactive |
| COc1cc(OC)cc(C(=O)N[C@H](C(=O)NNC(=O)c2ccc(Br)cc2)C(C)C)c1 | inactive |
| CCCCC(=O)Nc1ccc(C(=O)Nc2cc(C(F)(F)F)ccc2Cl)cc1 | inactive |
| O=C(NCCS(=O)(=O)NCc1ccc(F)cc1)c1ccccc1 | inactive |
| Cc1ccc(C(=O)c2c(NC(=O)c3ccccc3)sc(C)c2C)cc1 | inactive |
| CC[C@]12c3[nH]c4cc(CCC(=O)N(C)C)ccc4c3CCN1C(=O)[C@@H](CC(=O)NCCCn1ccnc1)C[C@@H]2C(=O)N1CCN(C(=O)C2CC2)CC1 | inactive |
| O=C(COC(=O)Cn1cnc2ccccc21)Nc1cccc2c1C(=O)c1ccccc1C2=O | inactive |
| Cc1ccc2[nH]c(=O)c(COC(=O)c3ccccn3)cc2c1 | inactive |
| COc1ccc(N=C(C)c2sc3ccccc3c2O)cc1 | 2.31 µM (active) |
| COc1ccc2sc(-c3ccc(N(C)C)cc3)c(-c3ccc4cc[nH]c4c3)c2c1 | inactive |

| Structure (SMILES) | Potency |
| --- | --- |
| CCC1CCCCN1C(=S)NC(=O)c1ccco1 (configuration not stated) | inactive |
| O=C(NCCCn1ccnc1)c1ccccc1F | inactive |
| COc1cccc(-c2ccc3c(c2)S(=O)(=O)c2cccc(C(=O)O)c2C3=O)c1OC | inactive |
| O=C(CCN1C(=O)c2ccncc2C1=O)Nc1ccc2c(c1)OCCO2 | inactive |
| CCN(C[C@H]1N[C@@](CC)(C(=O)OC)[C@H]2C(=O)N(Cc3ccccc3)C(=O)[C@@H]12)S(=O)(=O)c1ccc(C(F)(F)F)cc1 | inactive |
| O=C(CNC(=O)c1n[nH]c2ccccc12)Nc1cc(Cl)ccc1Cl | inactive |
| COc1ccc(NC(=S)N2N=CCC2c2ccccc2)cc1 (configuration not stated) | 4.11 µM (active) |
| COc1cccc(-c2cc(C(=O)N3CCN(c4ccccc4OC)CC3)no2)c1 | inactive |
| Cc1cc(C(C)(C)C)n2nc(C)c(-c3ccccc3)c2n1 | inactive |
| COC(=O)[C@@]1(C)[C@H]2C(=O)N(Cc3ccccc3)C(=O)[C@H]2[C@H]2CN=C(SCC3CC3)N21 | inactive |
| Cc1cccc(OCC(=O)OCC(=O)Nc2ccc(Cl)cn2)c1 | inactive |
| Nc1cccc(CCc2nc3ccccc3[nH]2)c1 | inactive |
| C=CC1=C(C(=O)O)N2C(=O)[C@@H](NC(=O)/C(=N\OCC(=O)O)c3csc(N)n3)[C@H]2SC1 | inactive |
| CCOC(=O)N1CCC(NC(=O)c2cnn3ccccc23)CC1 | inactive |
| O=C(CSCc1ccccc1)N1CCc2ccccc21 | 2.59 µM (active) |
| CC(=O)c1ccc(S(=O)(=O)N2CCN(C(=O)/C=C/c3ccc4ccccc4n3)CC2)cc1 | inactive |
| Cc1ccc2nc(NC3=NCN(CCc4ccccc4)CN3)nc(C)c2c1 | inactive |
| Nc1ncc(-c2cc3ccccc3oc2=O)s1 | 2.59 µM (active) |
| COc1ccccc1NC(=O)c1ccc(C)s1 | 11.6 µM (active) |
| COc1ccc(-c2[nH]nc(-c3ccccc3)c2-c2nc3ccccc3[nH]2)cc1 | inactive |
| CCOc1ccccc1Nc1nnc(SCC(=O)NCC2CCCO2)s1 (configuration not stated) | inactive |
| O=C(Nc1cccc(S(=O)(=O)NC2=NCCC2)c1)c1ccc(F)cc1F | inactive |
| COc1ccc(NC(=O)CCN2CCCC2)c(OC)c1 | inactive |
| CC1CCCCC12NC(=O)N(CC(=O)N1CCN(c3ccccc3)CC1)C2=O (configuration not stated) | inactive |
| CC(=O)Oc1ccc(NC(=O)CCC2CCCCC2)c(C(=O)O)c1 | inactive |
| CCc1ccc(NC2Nc3cc(C)nn3S2)cc1 (configuration not stated) | 9.2 µM (active) |

| Structure (SMILES) | Potency |
| --- | --- |
| Cc1ccc(N2C(=O)N3[C@@H]4c5ccccc5OC[C@@H]4[C@@H](c4ccccc4)[C@@]3(C)C2=O)cc1 | inactive |
| CN(C(=O)CSc1cccc[n+]1[O-])C1CCCCC1 | inactive |
| Cc1oc(-c2ccccc2F)nc1CS(=O)CC(=O)NCCN1CCCCC1C (configuration not stated) | inactive |
| O=C(COC(=O)CNC(=O)c1ccccc1F)NCC(F)(F)F | inactive |
| CCN(C[C@H]1N[C@@](CC)(C(=O)OC)[C@H]2C(=O)N(C)C(=O)[C@@H]12)C(=O)Nc1ccc(F)cc1 | inactive |
| Cc1cc(NC(=O)CN2C(=O)NC(CC(C)C)C2=O)no1 (configuration not stated) | inactive |
| O=C(Oc1ccc(Br)cc1)c1cccnc1 | inactive |
| COc1cc2ccccc2cc1C(=O)Nc1ccncc1 | 16.4 µM (active) |
| CC(C)(C)C(=O)Nc1ccc(-c2cn3cccnc3n2)cc1 | 18.3 µM (active) |
| O=C(NCCCN1CCOCC1)c1cn(-c2ccccc2)nc1-c1ccc(F)cc1 | inactive |
| Cc1cc(C)cc(NC(=O)N2CCCCCCC2)c1 | inactive |
| O=C(CNC(=O)c1ccccc1F)c1ccc(Br)cc1 | 5.17 µM (active) |
| Cc1ccccc1OCC(=O)Nc1nc(C)c(C(=O)N(C)C)s1 | inactive |
| COc1ccc2nc(SCc3ccccc3)nc(C)c2c1 | 3.66 µM (active) |
| Cc1cccc(NC(=O)Nc2ccc(OCc3ccccc3)cc2)n1 | inactive |
| Cc1ccc2nc(N3CCN(C(=O)c4ccco4)CC3)sc2c1 | inactive |
| O=C(COC(=O)c1n[nH]c2ccccc12)NCc1ccccc1 | inactive |
| CC1O[C@H](OC2C(COC3OC(CO)C(O)[C@H](O)C3O)OC(OC3CC[C@]4(C)C(CC[C@@]5(C)[C@@H]4C=C[C@]46OC[C@@]7(CCC(C)(C)C[C@H]74)C(O)C[C@@]56C)C3(C)C)C(O)C2O)C(O)C(O)C1O (some centres not stated) | inactive |
| CN(C)C(=O)CCc1ccc2c3c([nH]c2c1)[C@]1(CCc2ccccc2)[C@@H](C(=O)N2CCCCC2)C[C@H](CC(=O)NCCC2=CCCCC2)C(=O)N1CC3 | inactive |
| C/C(=N\NC(=O)c1ccoc1C)c1ccccc1O | 18.3 µM (active) |
| O=C(COC(=O)c1cccc(Br)c1)Nc1cccc2c1C(=O)c1ccccc1C2=O | 13 µM (active) |
| Cc1cc(C(=O)CSc2nc(N)cc(=O)[nH]2)c(C)n1-c1cccc(F)c1 | inactive |
| CC(OC(=O)c1ccc(Cl)cc1O)C(=O)NCCC1=CCCCC1 (configuration not stated) | inactive |
| COc1ccc(C2CC(c3cccs3)=Nc3ccccc3S2)cc1OC (configuration not stated) | inactive |
